# In the supplement of paper PMC8728848:
# The full list was thinned out, with the strongest signals kept by preference.
# B1: GS7807I-bvu-563-22-563 (Bacteroides vulgatus) (protein)
# chain: IFSSCTDDFEKLNTSNIQVDPADLPFAAQCTEPMTYCYPPQQNMFQFWTNLTIDLYGGYFMTPNGNFTNGDMGENRGHSGGMYENYYLHIFNNTRRIIAQCDASGERGLSGVMRIVQAYGTLMTTDAYGPIPYSSILSGENEVYFEFDSQKDLYKAMLEDLSTAITDISAMGADEIAKLKSFDCWCNGDKDLWVKIANTMKLRMALRLSKRETEAGNAGMNLKAIATEAAQNTLATVNKDILIDKSLENEMWLMFNWGDCGFNANLVTIMSGTKDPRQPLYMTLNTGDIKNEAGTTTVAANSQYLGIRFASGLPAKPNSWGNFSGWIQGNNGSSYSMPLPIMKAAEAYFLLAEAKLRWDIGSESVKNLYENGIRVSMTNELAYRGAYAGIKEYPEGAVDAYINGTSTQIDYTDPIKAELSTPAVNKLSVKWDESASNEEKLERIITQKWLALFPLSTEGWAEQRRTGYPRFFPAFVNESNGAVNTEEGVRRVIYSSQAYDANAKGVEGGIKLLDEENSSKFGISGDKGGTHLWWDNADKGNF
# How the values were obtained:
# Test in all cases: glycan array binding signal (z-score within array); higher = stronger binding
# Conditions in all cases: glycan notation: IUPAC condensed, linker removed
# [1] = molecular target: Fuc(a1-2)Gal(b1-3)GlcNAc(b1-2)Man(a1-3)[Fuc(a1-2)Gal(b1-3)GlcNAc(b1-2)Man(a1-6)]Man(b1-4)GlcNAc(b1-4)GlcNAc
# How it was run: (§1)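 From the Consortium for Functional Glycomics database, 3228 arrays were curated, keeping only those whose protein sequence was available. Binding is given as a within-array Z-score averaged across arrays sharing a protein sequence and across linkers. Negative Z-scores can be read as non-binding.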
# [2] = molecular target: Fuc(a1-2)Gal(b1-3)GlcNAc(b1-3)[Neu5Ac(a2-6)Gal(b1-4)GlcNAc(b1-6)]Gal(b1-4)Glc
# How it was run: as §1
# [3] = molecular target: Fuc(a1-2)Gal(b1-3)[Fuc(a1-4)]GlcNAc(b1-3)[Gal(b1-4)GlcNAc(b1-6)]Gal(b1-4)Glc
# How it was run: as §1
# [4] = molecular target: Fuc(a1-2)[Gal(a1-3)]Gal(b1-3)GlcNAc(b1-2)Man(a1-3)[Fuc(a1-2)[Gal(a1-3)]Gal(b1-3)GlcNAc(b1-2)Man(a1-6)]Man(b1-4)GlcNAc(b1-4)[Fuc(a1-6)]GlcNAc
# How it was run: as §1
# [5] = molecular target: Fuc(a1-2)[Gal(a1-3)]Gal(b1-3)GlcNAc(b1-6)GalNAc
# How it was run: as §1
# [6] = molecular target: Fuc(a1-2)[GalNAc(a1-3)]Gal(b1-4)GlcNAc(b1-2)Man(a1-3)[Fuc(a1-2)[GalNAc(a1-3)]Gal(b1-4)GlcNAc(b1-2)Man(a1-6)]Man(b1-4)GlcNAc(b1-4)GlcNAc
# How it was run: as §1
# [7] = molecular target: Fuc(a1-3)[Gal3S(b1-4)]GlcNAc
# How it was run: as §1
# [8] = molecular target: Fuc(a1-3)[Gal3S(b1-4)]GlcNAc6S
# How it was run: as §1
# [9] = molecular target: Gal(a1-3)Gal(b1-4)GlcNAc(b1-3)GalNAc
# How it was run: as §1
# [10] = molecular target: Gal(a1-3)Gal(b1-4)[Fuc(a1-3)]GlcNAc(b1-2)Man(a1-3)[Gal(a1-3)Gal(b1-4)[Fuc(a1-3)]GlcNAc(b1-2)Man(a1-6)]Man(b1-4)GlcNAc(b1-4)GlcNAc
# How it was run: as §1
# [11] = molecular target: Gal(a1-3)[Gal(a1-4)]Gal(b1-4)GlcNAc
# How it was run: as §1
# [12] = molecular target: Gal(a1-4)Gal(b1-4)GlcNAc
# How it was run: as §1
# [13] = molecular target: Gal(a1-4)Gal(b1-4)GlcNAc(b1-2)Man(a1-3)[Gal(a1-4)Gal(b1-4)GlcNAc(b1-2)Man(a1-6)]Man(b1-4)GlcNAc(b1-4)GlcNAc
# How it was run: as §1
# [14] = molecular target: Gal(b1-3)GlcNAc(b1-2)Man(a1-3)[GlcNAc(b1-4)][Gal(b1-3)GlcNAc(b1-2)Man(a1-6)]Man(b1-4)GlcNAc(b1-4)GlcNAc
# How it was run: as §1
# [15] = molecular target: Gal(b1-3)GlcNAc(b1-3)Gal(b1-4)Glc
# How it was run: as §1
# [16] = molecular target: Gal(b1-3)GlcNAc(b1-3)Gal(b1-4)[Fuc(a1-3)]GlcNAc
# How it was run: as §1
# [17] = molecular target: Gal(b1-3)[Fuc(a1-4)]GlcNAc(b1-6)GalNAc
# How it was run: as §1
# [18] = molecular target: Gal(b1-3)[GlcNAc(b1-6)]GalNAc
# How it was run: as §1
# [19] = molecular target: Gal(b1-3)[Neu5Ac(a2-6)]GalNAc
# How it was run: as §1
# [20] = molecular target: Gal(b1-4)GlcNAc(b1-2)[Gal(b1-4)GlcNAc(b1-6)]Man(a1-6)[Gal(b1-4)GlcNAc(b1-2)Man(a1-3)]Man(b1-4)GlcNAc(b1-4)[Fuc(a1-6)]GlcNAc
# How it was run: as §1
# [21] = molecular target: Gal(b1-4)GlcNAc(b1-3)Gal(b1-4)GlcNAc(b1-2)[Gal(b1-4)GlcNAc(b1-3)Gal(b1-4)GlcNAc(b1-6)]Man(a1-6)[Gal(b1-4)GlcNAc(b1-3)Gal(b1-4)GlcNAc(b1-2)Man(a1-3)]Man(b1-4)GlcNAc(b1-4)[Fuc(a1-6)]GlcNAc
# How it was run: as §1
# [22] = molecular target: Gal(b1-4)GlcNAc(b1-3)Gal(b1-4)GlcNAc(b1-3)Gal(b1-4)GlcNAc(b1-3)Gal(b1-4)GlcNAc(b1-2)Man(a1-3)[Gal(b1-4)GlcNAc(b1-3)Gal(b1-4)GlcNAc(b1-3)Gal(b1-4)GlcNAc(b1-3)Gal(b1-4)GlcNAc(b1-2)Man(a1-6)]Man(b1-4)GlcNAc(b1-4)[Fuc(a1-6)]GlcNAc
# How it was run: as §1
# [23] = molecular target: Gal3S(b1-3)GlcNAc
# How it was run: as §1
# [24] = molecular target: Gal3S(b1-4)[Fuc(a1-3)]GlcNAc
# How it was run: as §1
# [25] = molecular target: Glc(b1-4)Glc
# How it was run: as §1
# [26] = molecular target: GlcNAc(a1-4)Gal(b1-4)GlcNAc(b1-3)Gal(b1-4)[Fuc(a1-3)]GlcNAc(b1-3)Gal(b1-4)[Fuc(a1-3)]GlcNAc
# How it was run: as §1
# [27] = molecular target: GlcNAc(b1-2)Gal(b1-3)GalNAc
# How it was run: as §1
# [28] = molecular target: GlcNAc(b1-2)Man(a1-3)[GlcNAc(b1-2)Man(a1-6)]Man(b1-4)GlcNAc(b1-4)GlcNAc
# How it was run: as §1
# [29] = molecular target: GlcNAc(b1-2)[GlcNAc(b1-4)]Man(a1-3)[GlcNAc(b1-4)][GlcNAc(b1-2)[GlcNAc(b1-6)]Man(a1-6)]Man(b1-4)GlcNAc(b1-4)[Fuc(a1-6)]GlcNAc
# How it was run: as §1
# [30] = molecular target: GlcNAc(b1-3)Gal(b1-4)GlcNAc(b1-3)Gal(b1-4)GlcNAc(b1-2)Man(a1-3)[GlcNAc(b1-3)Gal(b1-4)GlcNAc(b1-3)Gal(b1-4)GlcNAc(b1-2)Man(a1-6)]Man(b1-4)GlcNAc(b1-4)GlcNAc
# How it was run: as §1
binder,measurement,setting,value
B1,glycan array binding signal (z-score),[1],4.25
same,glycan array binding signal (z-score),[2],-0.639
same,glycan array binding signal (z-score),[3],-0.806
same,glycan array binding signal (z-score),[4],-0.026
same,glycan array binding signal (z-score),[5],0.231
same,glycan array binding signal (z-score),[6],0.159
same,glycan array binding signal (z-score),[7],0.384
same,glycan array binding signal (z-score),[8],0.755
same,glycan array binding signal (z-score),[9],-1.06
same,glycan array binding signal (z-score),[10],3.63
same,glycan array binding signal (z-score),[11],0.09
same,glycan array binding signal (z-score),[12],0.073
same,glycan array binding signal (z-score),[13],2.76
same,glycan array binding signal (z-score),[14],3.75
same,glycan array binding signal (z-score),[15],-1.02
same,glycan array binding signal (z-score),[16],-0.396
same,glycan array binding signal (z-score),[17],-0.343
same,glycan array binding signal (z-score),[18],-0.484
same,glycan array binding signal (z-score),[19],0.238
same,glycan array binding signal (z-score),[20],-0.297
same,glycan array binding signal (z-score),[21],2.61
same,glycan array binding signal (z-score),[22],3.21
same,glycan array binding signal (z-score),[23],1.03
same,glycan array binding signal (z-score),[24],0.875
same,glycan array binding signal (z-score),[25],-0.567
same,glycan array binding signal (z-score),[26],2.71
same,glycan array binding signal (z-score),[27],0.388
same,glycan array binding signal (z-score),[28],-0.694
same,glycan array binding signal (z-score),[29],-1.04
same,glycan array binding signal (z-score),[30],2.79
